# In PubChem BioAssay AID588382 (National Center for Advancing Translational Sciences (NCATS), 2011):
# The campaign covered roughly 1,300 compounds. About 150 (12%) were called active. Another 30% or so got no clear call; they are omitted. The sample holds actives, similar compounds and a random draw of the others, so the mix is not that of the screen. The call rests on the fitted dose curve; in most records, active means well fitted cell-killing curve with a large enough effect; inconclusive means small, poorly fitted or top-dose-only effect, or effect the other way; inactive means flat fitted curve, though single readings scatter.
# Assay: qHTS of small molecules that selectively kill Giardia lamblia: Hit Validation in HepG2 cytotox;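 further: compound exposure lasted overnight at 37 deg C; nearly all actives have a fitted effect of over 55% in size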;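 on activity change, negative = cytotoxicity: viability measured as cellular ATP by ATPLite luminescence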
# Details: cell viability; Potency: HepG2 cytotoxicity; series mostly up to 38.3 µM; activity change, negative = cytotoxicity: at the top concentration
# Method in brief: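 Counterscreen cytotoxicity: ATPLite luminescence (15 min, room temperature) measured in HepG2 cells exposed overnight at 37 deg C to pin-transferred compound (23 nL) after overnight pre-incubation.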
# On the % scale 0 is the no-effect control and ±100 the full control effect; potency means the concentration at half of the fitted maximal effect.
SMILES,"activity change, negative = cytotoxicity",Potency
CC(=O)CSc1ccc(-c2nc3ccccc3[nH]2)cn1,–,14.7 µM (active)
CN(C)C(=O)c1cc([N+](=O)[O-])cc([N+](=O)[O-])c1N(C)C,3.41% (inactive),–
COc1cc(/C=C2\SC(=O)N(Cc3ccc(Cl)cc3)C2=O)cc([N+](=O)[O-])c1O,-0.415% (inactive),–
O=C(Nc1ccc(N2CCCC2)c(Cl)c1)c1ccc([N+](=O)[O-])o1,–,7.36 µM (active)
COc1nn(C(C)C(=O)N2N=C(C(F)F)CC2(O)C(F)F)cc1[N+](=O)[O-] (stereo not given),10.4% (inactive),–
Cn1cc([N+](=O)[O-])c(C(=O)Nc2sc3c(c2C#N)CCC3)n1,–,2.33 µM (active)
COC(=O)c1sc(NC(=O)c2ccc([N+](=O)[O-])o2)c(C#N)c1C,-19.1% (inactive),–
O=C(N/N=C/c1ccc([N+](=O)[O-])o1)c1cn2ccc3ccccc3c2n1,-5.23% (inactive),–
CCN(CCCNC(=O)c1nn(C)c2c1CS(=O)(=O)c1ccccc1-2)Cc1ccccc1,8.51% (inactive),–
Nc1nc(Cl)nc2c1ncn2[C@H]1C[C@H](O)[C@@H](CO)O1,-5.68% (inactive),–
COc1ccc(C(=O)N(Cc2ccccc2)c2cccc(C)c2)cc1,-1.63% (inactive),–
Cc1cc(C2=NNC(=NC3CC3)SC2)c(C)n1-c1ccccc1F,–,0.927 µM (active)
Cc1cc(C)c2sc(NC(=O)c3ccc([N+](=O)[O-])o3)nc2c1,-15% (inactive),–
NC(=O)CCn1c(C(=O)c2cccc([N+](=O)[O-])c2)c2ccccc2[n+]1[O-],7.08% (inactive),–
CCOC(=O)c1c(C)[nH]c2c1-c1ccccc1C(=O)C2=O,–,2.61 µM (active)
Cc1ncc([N+](=O)[O-])n1CCOC(=O)Nc1ccc([N+](=O)[O-])cc1,9.82% (inactive),–
Cc1cccc(N=Nc2c(C)c(C#N)c(O)[nH]c2=O)c1,0.706% (inactive),–
Cc1cnc([N+](=O)[O-])n1CCOC(=O)NC(=O)c1c(F)cccc1F,5.53% (inactive),–
O=[N+]([O-])c1ccc(N=NN(CCO)CCO)cc1,1.05% (inactive),–
Cc1ccc(S(=O)(=O)N2[C@@H](c3ccc(Cl)cc3)C(C(=O)O)=CC[C@H]2c2ccc(Cl)c(Cl)c2)cc1,-5.73% (inactive),–
Cc1ncc([N+](=O)[O-])n1CCOC(=O)c1cc(Cl)cc(Cl)c1N,19.6% (inactive),–
Nc1ccc[n+](CC(=O)c2ccc(F)cc2)c1,–,1.65 µM (active)
COc1cc(/C=C2\COC/C(=C\c3cc(OC)c(OC)c(OC)c3)C2=O)cc(OC)c1OC,–,2.33 µM (active)
Cc1ccc(C2=NCCn3c2c2ccc([N+](=O)[O-])cc2[n+]3[O-])cc1,9.71% (inactive),–

SMILES,"activity change, negative = cytotoxicity",Potency
Cc1ccc(N/C(C(Cl)=C(Cl)Cl)=C(/Cl)[N+](=O)[O-])c(C)c1,2.94% (inactive),–
O=C1N=C(N2CCCCC2)S/C1=C\c1ccc(Br)cc1,-4.96% (inactive),–
CCn1cnc2c([N+](=O)[O-])c(NS(=O)(=O)c3ccc(C)cc3)ccc21,-5.57% (inactive),–
C=CCn1c(C)cc(C(=O)COc2ccc(C)nc2[N+](=O)[O-])c1C,-14% (inactive),–
COCCNc1cc(NCCOC)c([N+](=O)[O-])cc1[N+](=O)[O-],3.46% (inactive),–
COc1ccc(S(=O)(=O)N2CCOCC2)cc1NC(=O)COc1cccnc1[N+](=O)[O-],4.96% (inactive),–
O=C(CSc1ccsc1[N+](=O)[O-])N1CCN(c2ccccn2)CC1,4.59% (inactive),–
Cc1ccc([C@H]2C(C(=O)O)=CC[C@@H](c3ccc(C)cc3)N2S(=O)(=O)c2ccc(C)cc2)cc1,5.19% (inactive),–
Cc1ccc(NC(C)C(=O)N/N=C/c2ccc([N+](=O)[O-])s2)cc1 (stereo not given),-20.4% (inactive),–
O=C1S/C(=C\c2ccc(O)c([N+](=O)[O-])c2)C(=O)N1Cc1cccc([N+](=O)[O-])c1,-21.5% (inactive),–
Cc1cnc([N+](=O)[O-])n1CCOC(=O)c1cccc(F)c1,15.1% (inactive),–
C=CCNC(=O)c1ccccc1NC(=O)COc1ccccc1,8.16% (inactive),–
COc1ccccc1Nc1cc(C)nc2c(C)ccc([N+](=O)[O-])c12,4.71% (inactive),–
Cc1cnc([N+](=O)[O-])n1CCOC(=O)NC(=O)c1ccc(F)cc1,-4.24% (inactive),–
CCc1cccc(N=c2c([N+](=O)[O-])nn(-c3ccc4c(c3)OCCO4)n2O)c1,4.33% (inactive),–
Cc1ccc(CN=c2c([N+](=O)[O-])nn(-c3ccc(Cl)cc3)n2O)cc1,3.22% (inactive),–
Cc1cc(C)c2nc(NC(=O)c3ccc([N+](=O)[O-])o3)sc2c1,16.6% (inactive),–
Cc1cc(=O)oc2cc(O)c(N=Nc3ccccc3)cc12,-10.3% (inactive),–
O=C1c2ccccc2C(=O)c2c1ccc1c(=O)n(C3CCCCC3)[nH]c21,0.154% (inactive),–
O=C(c1ccc([N+](=O)[O-])o1)N1CCc2ccccc21,7.1% (inactive),–
COc1ccc(C)cc1NC(=O)c1cc(S(=O)(=O)N2CCCC2)cn1C,7.45% (inactive),–
Cc1ncc([N+](=O)[O-])n1CCN1C(=O)c2ccccc2C1=O,8.26% (inactive),–
CCOC(=O)N1C(C)CN(/[N+]([O-])=N/Oc2ccc([N+](=O)[O-])cc2[N+](=O)[O-])CC1C (stereo not given),5.98% (inactive),–
Cc1ccc(OCc2ccc([N+](=O)[O-])cc2)c([N+](=O)[O-])n1,11.6% (inactive),–

SMILES,"activity change, negative = cytotoxicity",Potency
COc1ccc(C(=O)c2c(C)oc3cc([N+](=O)[O-])c(O)c([N+](=O)[O-])c23)cc1,-8.87% (inactive),–
O=c1c(-c2ccc(F)cc2)coc2cc(O)ccc12,-1.17% (inactive),–
CCn1ncc([N+](=O)[O-])c1C(=O)Nc1nc2cccc(C)c2s1,-4.43% (inactive),–
O=[N+]([O-])c1ccc(O/N=[N+](\[O-])N2CCCCC2)c([N+](=O)[O-])c1,-3.12% (inactive),–
Cc1ccnc(NC(=O)c2ccc3c(c2)OCO3)c1,–,0.585 µM (active)
Cc1cnc([N+](=O)[O-])n1CCOC(=O)NC(=O)c1ccccc1Cl,18% (inactive),–
O=c1/c(=C/c2ccc(O)c([N+](=O)[O-])c2)sc2nc3ccccc3n12,-5.62% (inactive),–
O=C(O)C1CCN(c2ccccc2[N+](=O)[O-])CC1,11.1% (inactive),–
O=C(Nc1nnc(C23CC4CC(CC(C4)C2)C3)s1)c1ccco1,-19.1% (inactive),–
Cc1ccc(C(=O)Nc2ncc([N+](=O)[O-])s2)cc1,–,6.56 µM (active)
COc1ccc(-n2nc([N+](=O)[O-])c(=NCCc3ccc(Cl)cc3)n2O)cc1,-6.29% (inactive),–
CN1C(=O)/C(=C/c2ccc(O)c([N+](=O)[O-])c2)N(C)C1=S,8.37% (inactive),–
COc1ccccc1NC(=O)C(=O)N/N=C/c1ccc([N+](=O)[O-])s1,-5.67% (inactive),–
COc1ccc(-c2cn3cc([N+](=O)[O-])ccc3n2)cc1OC,-4.09% (inactive),–
O=C(N/N=C/c1cc2c(cc1[N+](=O)[O-])OCO2)c1ccccn1,-3.77% (inactive),–
O=C(Nc1nnc(SCC(=O)N2CCOCC2)s1)c1ccccc1,–,2.33 µM (active)
COC(=O)c1ccc(Nc2ccc3nonc3c2[N+](=O)[O-])cc1,12.5% (inactive),–
Cc1cnc([N+](=O)[O-])n1CCOC(=O)NC(=O)c1ccc(C(F)(F)F)cc1,16.2% (inactive),–
CCn1c(=NC(=O)c2cccc(N3C(=O)CCC3=O)c2)sc2c(OC)ccc(OC)c21,15.5% (inactive),–
CCOC(=O)Cn1c(=NC(=O)c2ccc([N+](=O)[O-])s2)sc2ccccc21,-12.7% (inactive),–
O=c1c(-c2cccc([N+](=O)[O-])c2)[n+]([O-])c2ccccc2n1O,15.3% (inactive),–
Cc1ccccc1C(=O)N1CCN(c2ccc(NC(=O)c3ccc([N+](=O)[O-])o3)cc2)CC1,–,3.29 µM (active)
O=c1c([N+](=O)[O-])cccn1Cc1ccc(F)cc1Cl,-5.01% (inactive),–
Cc1cc(C(=O)COc2cccnc2[N+](=O)[O-])c(C)n1Cc1cccs1,0.566% (inactive),–

SMILES,"activity change, negative = cytotoxicity",Potency
O=[N+]([O-])c1nn(-c2ccc3c(c2)OCCO3)n(O)c1=Nc1ccc(Cl)cc1,20.9% (inactive),–
COc1ccc(OC)c(CCNC(=O)CSc2ccsc2[N+](=O)[O-])c1,-0.302% (inactive),–
CCOC(=O)N/N=C\c1ccc([N+](=O)[O-])o1,-4.74% (inactive),–
CCc1nc2cc([N+](=O)[O-])c([N+](=O)[O-])cc2[nH]1,17.5% (inactive),–
CCOC(=O)Cc1csc(SCC(=O)NC2CCCCC2)n1,11.9% (inactive),–
Cc1nnc(SCc2ccc([N+](=O)[O-])cc2)[nH]c1=O,13.3% (inactive),–
Cc1ccc(NC(=O)COc2cccnc2[N+](=O)[O-])cc1S(=O)(=O)N1CCCCC1,-2.65% (inactive),–
Nc1nc(F)nc2c1ncn2[C@@H]1O[C@H](CO)[C@@H](O)[C@@H]1O,8.69% (inactive),–
C/C(=N\NC(=O)COc1ccc(C)cc1Br)c1cc([N+](=O)[O-])cs1,1.76% (inactive),–
O=[N+]([O-])c1ccc(CSc2nnc(-c3cccnc3)o2)cc1,-7.7% (inactive),–
Cc1c(N=Nc2ccc(O)cc2)c(=O)n(-c2ccccc2)n1C,6.28% (inactive),–
O=C(Nc1ccc(N2CCN(Cc3ccccc3F)CC2)cc1)c1ccc([N+](=O)[O-])o1,–,2.93 µM (active)
Cc1onc(-c2ccccc2)c1C(=O)N(Cc1ccccc1)C(C)C,0.585% (inactive),–
CCCc1nc2c(=O)n(C)c(=O)nc-2n(C)n1,–,8.26 µM (active)
O=C(CN(C1CCCCC1)S(=O)(=O)c1ccc(F)cc1)NCC1CCCO1 (stereo not given),–,4.65 µM (active)
Cc1cc(C)n(S(=O)(=O)c2ccccc2[N+](=O)[O-])n1,-7.32% (inactive),–
CC1(C)CC(N=c2cc(-c3ccccc3)oc3ccc(Cl)cc23)CC(C)(C)N1,–,8.26 µM (active)
CCOC(=O)c1ccc(NS(C)(=O)=O)cc1,10.8% (inactive),–
c1csc(-c2ccc(N3CCOCC3)nn2)c1,–,6.56 µM (active)
O=C(COc1cccnc1[N+](=O)[O-])Nc1cccc(S(=O)(=O)N2CCCCC2)c1,7.3% (inactive),–
Cc1ccc(S(=O)(=O)N2[C@@H](c3ccc(Cl)cc3)C(C(=O)O)=C[C@H]2CC2CCCC2)cc1,1.22% (inactive),–
COc1cc2c(cc1OC)-c1c(OC)c(OC)cc3ccnc(c13)C2=O,-4.96% (inactive),–
COc1ccc(-n2nc([N+](=O)[O-])c(=NCc3cccnc3)n2O)cc1,11.3% (inactive),–
